“And” between values parts separate entries of the source, which are not always exact repeats. Identical values can stand only once. Inconclusive results are not listed. Where a structure was tested more than once in an assay, its records may differ in their call. The source made the active and inactive calls. Unless noted, the call rests on the fitted dose curve; in most records, active means well fitted curve in either direction with a large enough effect (not every such curve was filed as active); inconclusive means small, poorly fitted or top-dose-only effect, or another doubt; inactive means flat fitted curve, though single readings scatter.
What was measured:
[1] = AP1 Signaling Pathway (AID 357); conditions: ME-180 AP-1-bla reporter, EGF-induced, beta-lactamase ratio, 5 h;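 further: ME-180 reporter cells stimulated with EGF at its EC50 level; on the % scale 0 is the no-effect control and ±100 the full control effect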
Summary of the method: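 Beta-lactamase reporter under AP-1 response element, ME-180 background. Stimulus: EC50 EGF. Compound exposure 5 h, 37 °C. Detection: CCF4, 2.5 h RT, 460/530 nm. Values: AC50 from titration.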

[2] = NFAT Signaling Pathway (AID 444); conditions: Jurkat NFAT-bla M1, carbachol, beta-lactamase ratio, 5 h;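 further: carbachol stimulus at about its EC50 of 1 µM final; on the % scale 0 is the no-effect control and ±100 the full control effect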
Summary of the method: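 Read-out: CCF4 FRET ratio (460 nm/530 nm) after 1 h RT dye loading, used for %activity and AC50 from titration series. Cells: Jurkat NFAT-β-lactamase/M1 line, treated with compound plus 1 uM carbachol for 5 h, 37 °C.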

[3] = Stat Signaling Pathway (AID 446); conditions: ME-180 (cervical carcinoma) SIE beta-lactamase reporter, IL-6 stimulated, 5 h;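 further: ME-180 cervical cancer cells given 40 pM IL-6 alongside compound; SIE-controlled beta-lactamase reporter measured as 460/530 nm FRET emission ratio; on the % scale 0 is the no-effect control and ±100 the full control effect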
Summary of the method: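 FRET read-out (405 nm excitation, 460/530 nm emission) of a beta-lactamase reporter under a STAT-inducible element in ME-180 cervical carcinoma cells. Cells with compound receive 40 pM IL-6 for 5 h. Values are normalised to AC90 stimulation and AC90 JAK-inhibitor controls.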

[4] = target: Glucocorticoid receptor (Homo sapiens) (UniProt P04150); assay: GR-GFP Redistribution (AID 450;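 active means compounds whose dose series gives a full or clear partial fitted curve of increased nuclear translocation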; further: potency means the concentration at half of the fitted maximal effect); conditions: U2OS GR-GFP nuclear translocation, laser cytometry, 2 h
Chain of Glucocorticoid receptor (Homo sapiens) (P04150 whole entry, looked up, the tested form may be a part): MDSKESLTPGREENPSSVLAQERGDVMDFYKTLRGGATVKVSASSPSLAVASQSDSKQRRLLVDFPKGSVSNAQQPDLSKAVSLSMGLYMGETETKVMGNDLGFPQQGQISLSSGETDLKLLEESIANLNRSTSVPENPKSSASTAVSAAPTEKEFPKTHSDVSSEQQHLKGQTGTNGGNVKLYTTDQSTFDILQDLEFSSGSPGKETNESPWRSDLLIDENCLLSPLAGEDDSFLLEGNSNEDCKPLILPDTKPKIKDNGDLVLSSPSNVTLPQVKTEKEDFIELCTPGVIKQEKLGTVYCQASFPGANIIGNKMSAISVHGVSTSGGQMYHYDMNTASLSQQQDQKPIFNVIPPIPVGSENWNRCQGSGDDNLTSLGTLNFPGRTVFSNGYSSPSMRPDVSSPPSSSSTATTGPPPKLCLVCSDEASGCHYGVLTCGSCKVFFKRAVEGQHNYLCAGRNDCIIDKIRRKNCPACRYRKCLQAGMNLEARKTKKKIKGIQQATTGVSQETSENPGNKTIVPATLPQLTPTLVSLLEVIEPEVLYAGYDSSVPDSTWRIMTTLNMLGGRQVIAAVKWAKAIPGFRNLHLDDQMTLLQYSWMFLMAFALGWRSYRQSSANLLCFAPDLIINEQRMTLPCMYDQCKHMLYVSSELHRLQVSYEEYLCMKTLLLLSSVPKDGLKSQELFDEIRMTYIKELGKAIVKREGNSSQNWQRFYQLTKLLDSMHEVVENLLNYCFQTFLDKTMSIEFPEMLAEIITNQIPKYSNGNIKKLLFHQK

[5] = target: Glucocorticoid receptor (Homo sapiens) (UniProt P04150); assay: GR-EFC Redistribution (AID 451; calls by dose curve; further: potency means the concentration at half of the fitted maximal effect); conditions: CHO-K1 GR-EFC translocation, beta-gal luminescence, 2 h
Summary of the method: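 Translocation of GR-ED fusion to nuclear EA restores b-gal, read by luminescence after 1 h room-temperature detection. Engineered CHO-K1 biosensor cells, 1,000/well, exposed 2 h at 37 C to titrations up to 46 uM final.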

[6] = target: Mitogen-activated protein kinase 10 (Mus musculus) (UniProt Q61831); assay: JNK3 AlphaScreen Assay (AID 530);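 further: kinase came from lysate of stimulated human HepG2 cells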; further: potency means the concentration at half of the fitted maximal effect
Summary of the method: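 Kinase buffer: 20 mM Tris-HCl pH 7.6, 10 mM MgCl2, 1 mM DTT, 0.1 mM Na3VO4, 0.01% Tween-20; ATP 10 uM. Substrate biotin-GST-cJun(1-79), enzyme from activated HepG2 lysates. Detection by Ser73 phospho-antibody AlphaScreen.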

[7] = target: 3',5'-cyclic-AMP phosphodiesterase 4B (Homo sapiens) (UniProt Q07343); assay: qHTS Assay for Inhibitors of PDE-IV (AID 607; active means well fitted activation curve with a large enough effect in the main read-out, with a control signal flat, not every such curve was filed as active; further: % of control where 0% means no effect)
Chain of 3',5'-cyclic-AMP phosphodiesterase 4B (Homo sapiens) (Q07343 whole entry, looked up): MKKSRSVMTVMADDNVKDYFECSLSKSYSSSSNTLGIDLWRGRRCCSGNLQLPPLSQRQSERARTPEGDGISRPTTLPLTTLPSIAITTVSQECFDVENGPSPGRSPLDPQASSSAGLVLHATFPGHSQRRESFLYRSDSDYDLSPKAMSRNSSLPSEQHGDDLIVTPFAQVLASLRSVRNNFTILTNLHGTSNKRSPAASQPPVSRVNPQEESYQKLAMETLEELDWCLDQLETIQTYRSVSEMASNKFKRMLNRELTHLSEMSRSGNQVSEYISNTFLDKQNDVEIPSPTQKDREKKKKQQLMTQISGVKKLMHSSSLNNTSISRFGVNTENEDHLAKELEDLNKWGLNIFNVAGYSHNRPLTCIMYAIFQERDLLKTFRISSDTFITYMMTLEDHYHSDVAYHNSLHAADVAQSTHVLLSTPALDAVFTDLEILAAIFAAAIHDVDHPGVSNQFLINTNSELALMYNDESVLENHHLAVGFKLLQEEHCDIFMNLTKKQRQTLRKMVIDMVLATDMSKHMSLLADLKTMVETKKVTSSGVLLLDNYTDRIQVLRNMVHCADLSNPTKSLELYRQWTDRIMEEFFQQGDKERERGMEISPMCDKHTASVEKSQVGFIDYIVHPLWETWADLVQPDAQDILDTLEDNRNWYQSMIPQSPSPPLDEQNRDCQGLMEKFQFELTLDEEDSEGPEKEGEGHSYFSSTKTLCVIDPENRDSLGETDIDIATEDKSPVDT
Summary of the method: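 Cell-based read-out of cAMP via a modified cyclic nucleotide-gated channel and membrane potential dye (535/590 nm) in HEK293 cells expressing PDE4 endogenously. Compounds tested up to 22.9 uM final; 100 uM RO 20-1724 reference.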

[8] = target: Guanine nucleotide-binding protein G(i) subunit alpha-1 (Homo sapiens) (UniProt P63096); assay: qHTS Assay for Inhibitors of RGS12 GoLoco Motif Activity (Green Fluorophore) (AID 879; active means well fitted curve in the direction sought with a large enough effect; an effect the other way counts as inactive or inconclusive;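 further: 0% = labeled peptide with Gαi1 and full inhibition = labeled peptide alone without protein; negative values mean loss of peptide binding seen as reduced polarization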)
Chain of Guanine nucleotide-binding protein G(i) subunit alpha-1 (Homo sapiens) (P63096 whole entry, looked up): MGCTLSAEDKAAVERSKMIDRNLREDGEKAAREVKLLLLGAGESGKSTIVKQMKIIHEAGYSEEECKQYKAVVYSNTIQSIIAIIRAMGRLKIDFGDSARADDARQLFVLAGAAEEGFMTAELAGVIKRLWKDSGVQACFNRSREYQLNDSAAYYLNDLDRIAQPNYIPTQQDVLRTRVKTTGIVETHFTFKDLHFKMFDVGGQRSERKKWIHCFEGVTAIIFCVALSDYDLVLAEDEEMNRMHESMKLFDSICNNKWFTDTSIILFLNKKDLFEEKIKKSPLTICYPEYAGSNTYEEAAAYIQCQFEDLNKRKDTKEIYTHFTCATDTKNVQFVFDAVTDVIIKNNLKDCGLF
Summary of the method: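 A drop in FITC polarization marked displacement of the FITC-tagged RGS12 GoLoco peptide (10 nM) from Gαi1 (50 nM). Compounds were incubated 10 min at room temperature in Tris pH 7.5 buffer containing 150 mM NaCl, 0.1 mM GDP and 0.05% NP40; unlabeled peptide titration served as control.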

[9] = target: Pyruvate kinase (Leishmania mexicana) (UniProt Q27686); assay: qHTS Validation Assay for Inhibitors of Leishmania Mexicana Pyruvate Kinase (AID 945; active means well fitted curve in the direction sought with a large enough effect; an effect the other way counts as inactive or inconclusive;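 further: 0% = DMSO only neutral control wells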)
Chain of Pyruvate kinase (Leishmania mexicana) (Q27686 2-499 E452W): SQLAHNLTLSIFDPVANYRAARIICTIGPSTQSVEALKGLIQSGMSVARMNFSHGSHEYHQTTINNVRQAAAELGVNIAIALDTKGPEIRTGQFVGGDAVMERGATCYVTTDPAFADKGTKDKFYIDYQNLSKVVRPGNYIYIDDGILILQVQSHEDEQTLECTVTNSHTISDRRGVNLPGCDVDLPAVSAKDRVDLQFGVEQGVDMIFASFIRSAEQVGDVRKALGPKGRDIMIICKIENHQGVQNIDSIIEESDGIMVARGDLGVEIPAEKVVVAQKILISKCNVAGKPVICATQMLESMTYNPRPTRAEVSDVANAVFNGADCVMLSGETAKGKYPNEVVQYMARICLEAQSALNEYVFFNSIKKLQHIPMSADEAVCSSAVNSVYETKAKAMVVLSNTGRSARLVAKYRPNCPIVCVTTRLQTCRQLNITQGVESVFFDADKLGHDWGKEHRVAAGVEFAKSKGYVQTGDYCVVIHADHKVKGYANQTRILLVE
Summary of the method: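 Read-out: luminescence from PKLight stop/detection reagent, data normalized to DMSO. Reaction: 0.2 nM E451W LmPYK, 0.5 mM PEP, 0.1 mM ADP, pH 7.2, 1 h room temperature.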

[10] = qHTS Assay for Lipid Storage Modulators (AID 1519; calls by dose curve); conditions: Drosophila S3 cells, BODIPY lipid droplet/cell ratio, laser cytometry, cells loaded with oleic acid; for activity change, negative = inhibition: at 25.7 µM (top of the series)
Summary of the method: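 Cells seeded at 5,000 per well were treated with compounds over a concentration series and loaded with oleic acid (400 uM, as added). Lipid droplet fluorescence (488 nm excitation, 500-530 nm channel) was read by laser-scanning cytometry and normalized to 20 uM Triacsin C.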

[11] = target: Ubiquitin carboxyl-terminal hydrolase 1 (Homo sapiens) (UniProt O94782); assay: Inhibitors of USP1/UAF1: Pilot qHTS (AID 504865; active means well fitted curve in the direction sought with a large enough effect; an effect the other way counts as inactive or inconclusive;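 further: rhodamine fluorescence freed from ubiquitin-rhodamine substrate followed over time; top concentration of the series differs between compounds; on the % scale 0 is the no-effect control and ±100 the full control effect; nearly all actives have a fitted effect of over 35% in size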)
Chain of Ubiquitin carboxyl-terminal hydrolase 1 (Homo sapiens) (O94782 whole entry, looked up): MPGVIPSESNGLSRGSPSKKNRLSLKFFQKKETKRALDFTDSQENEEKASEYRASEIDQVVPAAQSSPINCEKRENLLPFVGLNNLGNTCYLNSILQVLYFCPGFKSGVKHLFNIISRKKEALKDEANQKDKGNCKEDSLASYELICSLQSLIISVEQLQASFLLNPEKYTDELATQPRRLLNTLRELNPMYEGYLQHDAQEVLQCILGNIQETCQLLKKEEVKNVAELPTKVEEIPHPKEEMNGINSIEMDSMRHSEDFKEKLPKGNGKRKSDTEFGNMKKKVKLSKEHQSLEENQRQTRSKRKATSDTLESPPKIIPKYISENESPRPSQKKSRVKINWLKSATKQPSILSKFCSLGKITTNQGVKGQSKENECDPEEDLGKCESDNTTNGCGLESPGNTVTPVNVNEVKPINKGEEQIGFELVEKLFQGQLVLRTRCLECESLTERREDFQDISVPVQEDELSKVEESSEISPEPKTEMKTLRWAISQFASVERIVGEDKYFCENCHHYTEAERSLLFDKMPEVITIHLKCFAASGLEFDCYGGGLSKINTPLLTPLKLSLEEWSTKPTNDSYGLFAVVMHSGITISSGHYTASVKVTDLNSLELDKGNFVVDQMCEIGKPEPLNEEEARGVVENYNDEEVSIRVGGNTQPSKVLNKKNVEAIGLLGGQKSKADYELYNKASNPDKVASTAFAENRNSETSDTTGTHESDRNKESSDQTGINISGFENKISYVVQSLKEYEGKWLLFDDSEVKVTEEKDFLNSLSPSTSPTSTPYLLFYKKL
Summary of the method: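 USP1/UAF1 complex at 1 nM preincubated 15 min at room temperature with compound, then Ub-Rho substrate added at 150 nM final. Fluorescence (480/540 nm) read kinetically in 50 mM HEPES pH 7.8, 0.5 mM EDTA, 1 mM TCEP, 0.1 mg/ml BSA, 0.01% Tween-20.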

[12] = target: Cytochrome P450 1A2 (Homo sapiens) (UniProt P05177); assay: p450-cyp1a2 (AID 410; calls by dose curve; further: potency means the concentration at half of the fitted maximal effect;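 on activity change, negative = inhibition: -100% = full effect of reference inhibitor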)
Chain of Cytochrome P450 1A2 (Homo sapiens) (P05177 whole entry, looked up): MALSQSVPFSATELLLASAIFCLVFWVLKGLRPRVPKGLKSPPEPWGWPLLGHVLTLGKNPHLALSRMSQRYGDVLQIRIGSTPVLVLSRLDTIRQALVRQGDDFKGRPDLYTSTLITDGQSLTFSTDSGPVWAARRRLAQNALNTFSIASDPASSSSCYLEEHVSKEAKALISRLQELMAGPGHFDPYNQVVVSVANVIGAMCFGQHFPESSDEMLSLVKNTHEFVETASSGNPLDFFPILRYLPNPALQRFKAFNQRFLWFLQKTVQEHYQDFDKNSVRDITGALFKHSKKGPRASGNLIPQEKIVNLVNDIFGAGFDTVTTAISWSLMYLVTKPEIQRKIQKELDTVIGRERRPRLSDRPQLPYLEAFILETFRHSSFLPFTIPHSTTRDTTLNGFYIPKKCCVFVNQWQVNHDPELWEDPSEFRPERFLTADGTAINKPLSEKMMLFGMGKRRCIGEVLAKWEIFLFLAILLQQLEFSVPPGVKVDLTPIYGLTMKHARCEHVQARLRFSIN
Summary of the method: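 20nM CYP1A2, 100uM Luciferin-ME (=Km), 100mM KPO4; cpd 10 min RT; +NADPH regen, 60 min RT; stop/detect 20 min; luminescence. Normalized to furafylline 57 uM = full inhibition.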

[13] = target: Pyruvate kinase PKM (Homo sapiens) (UniProt P14618); assay: qHTS Assay for Activators of Human Muscle Pyruvate Kinase (AID 954; active means well fitted curve in the direction sought with a large enough effect, not every such curve was filed as active;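 further: 0% = uninhibited enzyme and -100% = no enzyme or full thiadiazolimine inhibition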)
Chain of Pyruvate kinase PKM (Homo sapiens) (P14618 whole entry, looked up): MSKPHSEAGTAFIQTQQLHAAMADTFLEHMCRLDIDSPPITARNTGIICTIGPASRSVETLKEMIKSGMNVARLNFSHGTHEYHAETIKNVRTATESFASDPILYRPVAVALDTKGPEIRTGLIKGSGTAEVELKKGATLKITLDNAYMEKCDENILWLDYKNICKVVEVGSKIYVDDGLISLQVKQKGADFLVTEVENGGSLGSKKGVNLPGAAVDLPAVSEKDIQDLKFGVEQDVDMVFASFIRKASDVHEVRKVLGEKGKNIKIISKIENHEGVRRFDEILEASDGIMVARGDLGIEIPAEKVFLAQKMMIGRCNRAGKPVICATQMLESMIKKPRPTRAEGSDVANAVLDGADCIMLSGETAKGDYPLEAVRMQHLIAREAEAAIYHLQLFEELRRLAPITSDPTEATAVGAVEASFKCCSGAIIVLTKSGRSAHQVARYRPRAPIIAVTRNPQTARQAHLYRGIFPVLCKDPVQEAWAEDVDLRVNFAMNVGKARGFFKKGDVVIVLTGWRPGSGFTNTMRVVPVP
Summary of the method: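 ATP production by PKM2 detected via luciferase luminescence after 1 h room-temperature reaction (0.1 nM enzyme, PEP at Km 0.5 mM, ADP 0.1 mM, pH 7.2 imidazole buffer). Inhibition scaled to no-enzyme control; activation referenced to 0.3 nM enzyme wells.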

[14] = target: ATP-dependent 6-phosphofructokinase (Trypanosoma brucei brucei) (UniProt O15648); assay: qHTS Assay to Find Inhibitors of T. brucei phosphofructokinase: hit validation (AID 492961; active means well fitted curve in the direction sought with a large enough effect; an effect the other way counts as inactive or inconclusive;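 further: luminescence reports ADP formed as PFK phosphorylates fructose-6-phosphate with ATP; on the % scale 0 is the no-effect control and ±100 the full control effect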)
Summary of the method: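 Measures ADP output of PFK (1.25 nM) at 0.1 mM ATP, 0.5 mM F6P, pH 8.0 TEA buffer with 5 mM MgCl2. No-enzyme wells define full inhibition; uninhibited enzyme wells define zero.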

[15] = target: Luciferin 4-monooxygenase (Photinus pyralis) (UniProt P08659); assay: Biochemical firefly luciferase enzyme assay for NPC (AID 624030; active means well fitted curve in the direction sought with a large enough effect; an effect the other way counts as inactive or inconclusive;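 further: purified P. pyralis luciferase at 10 nM with luciferin and ATP substrate; 0% = DMSO and -100% = full luciferase inhibition by PTC124 control; nearly all actives have a fitted effect of over 70% in size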)
Chain of Luciferin 4-monooxygenase (Photinus pyralis) (P08659 whole entry, looked up): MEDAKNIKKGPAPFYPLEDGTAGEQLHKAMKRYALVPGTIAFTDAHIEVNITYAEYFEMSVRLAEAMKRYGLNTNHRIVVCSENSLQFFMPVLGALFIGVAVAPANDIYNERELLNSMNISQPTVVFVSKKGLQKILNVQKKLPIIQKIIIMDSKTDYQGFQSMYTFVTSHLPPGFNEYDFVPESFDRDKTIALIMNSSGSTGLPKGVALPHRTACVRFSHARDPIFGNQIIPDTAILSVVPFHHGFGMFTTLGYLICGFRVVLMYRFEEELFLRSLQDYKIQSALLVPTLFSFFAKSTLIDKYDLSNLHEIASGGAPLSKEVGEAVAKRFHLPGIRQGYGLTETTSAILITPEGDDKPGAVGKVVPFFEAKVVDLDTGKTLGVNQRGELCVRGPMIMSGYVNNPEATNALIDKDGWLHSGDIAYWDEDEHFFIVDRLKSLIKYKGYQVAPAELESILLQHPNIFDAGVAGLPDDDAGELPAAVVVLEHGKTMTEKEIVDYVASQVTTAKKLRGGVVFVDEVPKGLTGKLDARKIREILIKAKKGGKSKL
Summary of the method: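 Direct inhibition of firefly luciferase enzyme (10 nM final, 50 mM Tris Acetate) assessed by luminescence within 5 minutes. Percent activity scaled between DMSO and PTC124 positive control, with concentration-effect curves classified by fit quality and response.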

[16] = qHTS profiling for inhibitors of Plasmodium falciparum proliferation (AID 504749; active means well fitted curve in the direction sought with a large enough effect; an effect the other way counts as inactive or inconclusive;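 further: 0% = DMSO vehicle and full inhibition = artemisinin control; nearly all actives have a fitted effect of over 60% in size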); conditions: P. falciparum in erythrocytes, SYBR Green DNA, 72 h, at 12.8 µM (top of the series)
Summary of the method: (§1)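 In a 72 h erythrocytic culture (37 C, humidified, 5% CO2) at 2.5% hematocrit and 0.3% starting parasitemia, compounds were tested; SYBR Green I in detergent lysis buffer stained parasite DNA overnight.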

AS120 = assay: as above; conditions: P. falciparum in erythrocytes, SYBR Green DNA, 72 h; series mostly up to 28.7 µM
Summary of the method: as §1

CP238 = assay: as above; conditions: P. falciparum in erythrocytes, SYBR Green DNA, 72 h; series mostly up to 12.8 µM
Summary of the method: as §1

CP265 = assay: as above; conditions: P. falciparum in erythrocytes, SYBR Green DNA, 72 h; series mostly up to 12.8 µM
Summary of the method: as §1

FAB9 = assay: as above; conditions: P. falciparum in erythrocytes, SYBR Green DNA, 72 h; series mostly up to 12.8 µM
Summary of the method: as §1

[17] = measured here: cell count channel max response
[18] = measured here: lipid channel max response
[19] = at 7.69 µM (top of the series) unless noted

CN1CCc2cccc3c2[C@@H]1Cc1ccc(O)c(O)c1-3
inactive and 15.8 µM (active): Potency [6]
inactive: activity change, negative = inhibition ([1]; at 17.2 µM (top of the series)) -20.2% | activity change, negative = inhibition ([1]; at 38 µM (top of the series)) -26.6% | activity change, negative = inhibition ([2]; at 17.2 µM (top of the series)) -6.25% | activity change, negative = inhibition ([2]; at 38 µM (top of the series)) -15.4% | activity, negative = inhibition ([3]; at 17.2 µM (top of the series)) 1.07% | activity, negative = inhibition ([3]; at 38 µM (top of the series)) -10.2% | Potency [4] > 46 µM and > 20.6 µM | Potency [5] > 46 µM and > 20.6 µM | Potency [7] | Potency [8] | outcome [9] | activity change, negative = inhibition [10] 2.32% | Potency [11]
2.96%: max response [10, 17]
6.43%: max response [10, 18]

CN(C)CC[C@H](c1ccc(Br)cc1)c1ccccn1
-5.95%: max response [10, 18]
inactive: activity change, negative = inhibition ([1]; at 17.2 µM (top of the series)) 0.671% | activity change, negative = inhibition ([1]; at 38 µM (top of the series)) 15.7% and 25.3% | Potency [12] | activity, negative = inhibition ([3]; at 17.2 µM (top of the series)) -5.49% | activity, negative = inhibition ([3]; at 38 µM (top of the series)) -29.8% | Potency [6] | Potency [7] | Potency [8] | outcome [9] | outcome [13] | activity change, negative = inhibition [10] -2.32% | Potency [11]
-4.35%: max response [10, 17]

C=CCc1ccccc1OC[C@H](O)CNC(C)C
-3.45%: max response [10, 18]
active: Potency [12] 7.94 µM and 3.16 µM
-4%: max response [10, 17]
inactive: activity change, negative = inhibition ([1]; at 17.2 µM (top of the series)) 12.5% | activity change, negative = inhibition ([1]; at 38 µM (top of the series)) 11.9% | activity change, negative = inhibition ([2]; at 17.2 µM (top of the series)) -2.1% | activity change, negative = inhibition ([2]; at 38 µM (top of the series)) -5.09% | activity, negative = inhibition [3, 19] 5.89% [at 17.2 µM] | Potency [6] | Potency [7] | Potency [8] | outcome [9] | outcome [13] | activity change, negative = inhibition [10] 0.0029% | Potency [11]

C[C@]12CCC3c4ccc(O)cc4CCC3[C@@H]1CCC2=O (some centres not stated)
-8.59%: max response [10, 18]
inactive: activity change, negative = inhibition ([1]; at 17.2 µM (top of the series)) 0.112% | activity change, negative = inhibition ([1]; at 38 µM (top of the series)) -3.57% | activity change, negative = inhibition ([2]; at 17.2 µM (top of the series)) -16.8% | activity change, negative = inhibition ([2]; at 38 µM (top of the series)) -2.29% | activity, negative = inhibition ([3]; at 17.2 µM (top of the series)) -9.06% | activity, negative = inhibition ([3]; at 38 µM (top of the series)) -20.6% | Potency [6] | Potency [7] | activity change, negative = inhibition [10] -0.972% | Potency [11]
-7.49%: max response [10, 17]

CC(C)(O/N=C(\C(=O)N[C@@H]1C(=O)N2C(C(=O)[O-])=C(C[n+]3ccccc3)CS[C@@H]12)c1csc(N)n1)C(=O)O
-1.74%: max response [10, 17]
-1.95%: max response [10, 18]
inactive: activity change, negative = inhibition [1, 19] 8.59% [at 17.2 µM] | Potency [12] | activity change, negative = inhibition [2, 19] 7.85% [at 17.2 µM] | activity, negative = inhibition [3, 19] 7.45% [at 17.2 µM] | Potency [4] > 20.6 µM | Potency [5] > 20.6 µM | Potency [6] | Potency [7] | activity change, negative = inhibition [10] 0.159% | outcome [14] | Potency [11] | outcome [15] | activity, negative = inhibition ([16]; parasite line A) 2.04% | activity, negative = inhibition ([16]; parasite line B) -2.21% | Potency (AS120) | Potency (CP238) | Potency (CP265) | Potency (FAB9)

Source: PubChem BioAssay (NCATS)
